Results on 17 molecules are retold here after PubChem BioAssay (NCI).

About 79,000 compounds went through this panel and 15% of them were active in at least one assay; those are over-represented in the sample as a whole. Activity calls are given as the source filed them. No stated cut-off is given here; in the data, active means growth inhibition above about 70%; inactive means the rest.

The assay is described as follows: NCI Yeast Anticancer Drug Screen. Data for the mec2-1 strain (AID 157). Particulars: S. cerevisiae mec2-1 strain, at 50.0 µM, stronger effect = higher value. In outline:
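Test agents were screened against the mec2-1 yeast strain, with defined DNA repair or cell cycle alteration. Growth was scored as inhibition against vehicle-only controls.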
Turning to `NC(=O)c1[nH]c(/N=N/c2nc[nH]c2C(N)=O)nc1N`, the growth inhibition is 21.6% (inactive).
The same measure for `Oc1ccc(Cl)c(O)c1`: -0.55% (inactive); for `Cn1c(=O)c2[nH]c(NCc3ccccc3)nc2n(C)c1=O`: -3.9% (inactive).
The same measure for `CCOC(=O)C1=C(C)NC(C)=C(C(=O)OCC)C1C`: -35.9% (inactive).
The same measure for `COc1cccc(N(CN2C(=O)CCC2OC)C(C)=O)c1` (configuration not stated): 7.35% (inactive).
Turning to `O=C(Nc1ccc(Cl)c(Cl)c1)Oc1ccc(Cl)cc1C(=O)Nc1ccccc1`, the growth inhibition is -2.6% (inactive).
Take `CCCCCc1[nH]c(=O)[nH]c(=O)c1S(=O)(=O)N1CCCCC1`: the growth inhibition was 28.4% (inactive).
Turning to `CC(=O)N(CN1C(=O)CCC1C(=O)O)c1ccccc1` (configuration not stated), the growth inhibition is -0.55% (inactive).
Regarding `NC(CCOCCP(=O)(O)CCC1C=CC=CC1)C(=O)O` (configuration not stated), the growth inhibition was -31.7% (inactive).
Regarding `Nc1ccc([N+](=O)[O-])c2ccccc12`, the growth inhibition was -8.75% (inactive).
The same measure for `Cc1ccc(C(=O)/C=C/c2ccco2)cc1`: 33.6% (inactive); for `C=CCNC(=O)NCCCC(NC(C)=O)C(=O)NCc1ccccc1` (configuration not stated): -21.3% (inactive).
Turning to `O=c1c2cnc3cc(Cl)ccc3c2[nH]n1-c1ccc(Cl)cc1`, the growth inhibition is 0.45% (inactive).
For `COc1ccc(-c2cc(C)n(C3OC(CO)C(O)C(O)C3O)c(=S)c2C#N)cc1` (configuration not stated), the growth inhibition is 8.15% (inactive).
In the case of `CC(=O)OC1CCC2(C)C3CCC4(C)C(C(C)CCCC(C)C)CCC4C3CC(=O)C23CC13` (configuration not stated) it was -3.85% (inactive); in that of `CCCOc1nc(N)c2cnn(C3CCCCO3)c2n1` (configuration not stated), -25.5% (inactive); in that of `CC(=O)O[C@@H]1[C@@H](C)[C@]2(CC(c3ccoc3)OC2O)C2CCC3O[C@]3(C)[C@]2(C)[C@@H]1OC(C)=O` (some centres not stated), -20.1% (inactive).
